# According to PubChem BioAssay (NCATS):
# “And” between values parts separate entries of the source, which are not always exact repeats. Identical values can stand only once. Results filed as inconclusive are left out. Where a call stands in place of a potency, no number is given. The source made the active and inactive calls. Unless noted, calls follow the shape of the dose curve; as a rule, active = well fitted curve in the direction sought with a large enough effect; inconclusive = small, poorly fitted or top-dose-only effect, or another doubt; inactive = no such curve, though single readings can be large; an effect the other way counts as inactive or inconclusive.
# What was measured:
# [1] = biological target: Papain (Carica papaya) (UniProt P00784); experiment: Primary qHTS assay for inhibitors of the protease papain (AID 1645873);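 also: papain turnover of Z-FR-AMC read as the AMC fluorescence gain over 10 min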; also: potency is read from the fitted curve at half-maximal effect
# [2] = biological target: Catechol O-methyltransferase (Homo sapiens) (UniProt P21964); experiment: Confirmatory Screen for Target Class Profiling of Small Molecule Inhibitors of Methyltransferases (AID 1745852; calls by dose curve; also: potency is read from the fitted curve at half-maximal effect); conditions: MTase-Glo luminescence, SAH detection, recombinant enzyme; measured here: COMT max response; stronger effect = lower value
# [3] = biological target: Guanidinoacetate N-methyltransferase (Homo sapiens) (UniProt Q14353); experiment: as above; conditions: MTase-Glo luminescence, SAH detection, recombinant enzyme; activity change, negative = inhibition: at 57.3 µM (top of the series)
# [4] = biological target: Nicotinamide N-methyltransferase (Homo sapiens) (UniProt P40261); experiment: as above; conditions: MTase-Glo luminescence, SAH detection, recombinant enzyme; measured here: NNMT max response; stronger effect = lower value
# [5] = biological target: Phenylethanolamine N-methyltransferase (Homo sapiens) (UniProt P11086); experiment: as above; conditions: MTase-Glo luminescence, SAH detection, recombinant enzyme; measured here: PNMT max response; stronger effect = lower value
# [6] = biological target: Nuclear receptor subfamily 1 group I member 3 (Homo sapiens) (UniProt Q14994); experiment: Primary qHTS for antagonist of constitutive androstane receptor (CAR) against the NCATS DSHEA and TCM libraries (AID 1794836)
# Method in brief: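 HepG2 cells stably carrying hCAR and a CYP2B6 luciferase reporter (2,500 cells/well) attached for 5 h, then received compounds with 48 uM CITCO for 24 h at 37C. ONE-Glo luminescence read antagonism; CellTiter-Fluor (405/540 nm) gave viability.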
# [7] = Viability counterscreen for antagonist of constitutive androstane receptor (CAR) against the NCATS DSHEA and TCM libraries (AID 1794837);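 also: compound exposure lasted 24 h before viability reading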
# Method in brief: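 Counterscreen performed in a 1536-well qHTS format using HepG2-CYP2B6-hCAR cells; samples titrated in the presence of 48 uM CITCO, with viability measured fluorometrically (405/540 nm) after 24 h.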
# [8] = Viability counterscreen for agonist of constitutive androstane receptor (CAR) against the NCATS DSHEA and TCM libraries (AID 1794838)
# Method in brief: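 Multiplexed counterscreen: after 24 h compound exposure with 0.75 uM PK11195, HepG2-CYP2B6-hCAR viability was quantified fluorimetrically (CellTiter-Fluor, 405/540 nm) prior to the ONE-Glo luciferase read.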
# [9] = biological target: Nuclear receptor subfamily 1 group I member 3 (Homo sapiens) (UniProt Q14994); experiment: Primary qHTS for agonist of constitutive androstane receptor (CAR) against the NCATS DSHEA and TCM libraries (AID 1794839); conditions: CAR agonist reporter cells, qHTS luminescence; also: potency is read from the fitted curve at half-maximal effect
# Method in brief: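 Concentration–response screen in HepG2-CYP2B6-hCAR cells under 0.75 µM PK11195; 24 h exposure; luminescent reporter signal with multiplexed fluorescent viability.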
# [10] = HepG2 viability counterscreen (readout 2: ATP content) against the NCATS DSHEA and TCM libraries (AID 1794840);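 also: HepG2 cells exposed to substances for about 24 h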
# Method in brief: (§1)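 After HepG2 cells attach for ~4 h, substances are added and incubated ~24 h at 37C, 5% CO2. GF-AFC fluorescence then CellTiter-Glo luminescence give protease and ATP readouts.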
# [11] = HepG2 viability counterscreen (readout 1: protease activity) against the NCATS DSHEA and TCM libraries (AID 1794841);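 also: cells exposed to compounds for about 24 h before the protease read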
# Method in brief: as §1
# [12] = Primary qHTS for inhibitors of nuclear receptor binding SET domain protein 2 (NSD2) in an isogenic RCH-ACV NSD2 p.E1099K mutant (9B) (AID 1645876); also: nearly all actives have a fitted effect of over 70% in size; also: potency is read from the fitted curve at half-maximal effect
# [13] = Primary qHTS for inhibitors of nuclear receptor binding SET domain protein 2 (NSD2) in an RCH-ACV wild type WT cells (2C) (AID 1645877); also: nearly all actives have a fitted effect of over 70% in size; also: potency is read from the fitted curve at half-maximal effect
# [14] = NCATS anti-infectives library activity on HEK293 viability as a counter-qHTS vs the C. elegans viability qHTS (AID 1745854);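 also: HEK293 cells exposed to compounds for 24 hr before the viability read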
# Method in brief: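 Compounds were acoustically plated (several concentrations, 1:5, final up to 41.7 uM), then 1500 HEK293 cells added per well and incubated 24 hr at 37C, 5% CO2. CellTiter-Glo was added and luminescence read after 10 min.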
# [15] = biological target: Rap guanine nucleotide exchange factor 3 (Homo sapiens) (UniProt O95398); experiment: Confirmatory qHTS for antagonist of cAMP-regulated guanine nucleotide exchange factor 3 (EPAC1) (AID 1645880); also: nearly all actives have a fitted effect of over 55% in size
# Method in brief: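 Nucleotide exchange uses 100 nM EPAC1, 250 nM RAP1B-BODIPY-GDP and 50 uM GDP, with compounds in a concentration-titration series. After 5 min at room temperature, fluorescence (480 nm ex/540 nm em) is read every 5 min for 30 min. Data are normalized to control ATA and DMSO.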
# [16] = biological target: Rap guanine nucleotide exchange factor 3 (Homo sapiens) (UniProt O95398); experiment: Confirmatory qHTS for agonist of cAMP-regulated guanine nucleotide exchange factor 3 (EPAC1) (AID 1645881);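 also: EPAC1 catalysed release of BODIPY-GDP from Rap1B seen as fluorescence loss; nearly all actives have a fitted effect of over 75% in size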
# [17] = biological target: Rap guanine nucleotide exchange factor 4 (Homo sapiens) (UniProt Q8WZA2); experiment: Confirmatory qHTS for agonist of cAMP-regulated guanine nucleotide exchange factor 4 (EPAC2) (AID 1645884);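 also: nucleotide exchange releases bodipy-GDP from Rap1 and this lowers its fluorescence; nearly all actives have a fitted effect of over 65% in size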
# Chain of Rap guanine nucleotide exchange factor 4 (Homo sapiens) (Q8WZA2 whole entry, looked up): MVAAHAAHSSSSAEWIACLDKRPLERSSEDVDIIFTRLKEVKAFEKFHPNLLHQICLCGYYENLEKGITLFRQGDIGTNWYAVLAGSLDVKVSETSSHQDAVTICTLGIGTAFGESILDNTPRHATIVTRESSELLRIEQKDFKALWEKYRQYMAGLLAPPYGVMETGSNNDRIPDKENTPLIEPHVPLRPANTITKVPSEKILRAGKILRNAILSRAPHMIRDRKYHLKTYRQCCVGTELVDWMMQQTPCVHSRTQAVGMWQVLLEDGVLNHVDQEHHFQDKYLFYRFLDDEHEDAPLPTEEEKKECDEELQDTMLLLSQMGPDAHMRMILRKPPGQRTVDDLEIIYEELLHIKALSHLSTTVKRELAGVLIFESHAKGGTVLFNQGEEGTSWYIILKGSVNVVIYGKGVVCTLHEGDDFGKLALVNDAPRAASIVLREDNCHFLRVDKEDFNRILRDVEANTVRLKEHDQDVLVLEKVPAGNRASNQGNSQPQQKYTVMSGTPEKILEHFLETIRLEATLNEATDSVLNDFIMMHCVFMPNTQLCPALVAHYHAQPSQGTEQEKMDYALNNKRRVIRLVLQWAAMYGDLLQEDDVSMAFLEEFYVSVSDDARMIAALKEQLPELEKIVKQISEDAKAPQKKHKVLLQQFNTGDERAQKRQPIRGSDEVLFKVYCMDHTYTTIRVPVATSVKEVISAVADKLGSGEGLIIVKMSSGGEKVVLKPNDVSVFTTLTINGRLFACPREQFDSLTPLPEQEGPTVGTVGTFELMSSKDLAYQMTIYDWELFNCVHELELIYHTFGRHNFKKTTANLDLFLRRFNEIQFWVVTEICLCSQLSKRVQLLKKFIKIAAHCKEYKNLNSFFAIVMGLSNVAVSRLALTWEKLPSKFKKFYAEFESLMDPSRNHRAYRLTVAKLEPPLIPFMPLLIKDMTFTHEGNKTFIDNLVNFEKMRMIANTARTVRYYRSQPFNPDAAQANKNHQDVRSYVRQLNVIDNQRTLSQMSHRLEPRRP
# Chain of Papain (Carica papaya) (P00784 whole entry, looked up): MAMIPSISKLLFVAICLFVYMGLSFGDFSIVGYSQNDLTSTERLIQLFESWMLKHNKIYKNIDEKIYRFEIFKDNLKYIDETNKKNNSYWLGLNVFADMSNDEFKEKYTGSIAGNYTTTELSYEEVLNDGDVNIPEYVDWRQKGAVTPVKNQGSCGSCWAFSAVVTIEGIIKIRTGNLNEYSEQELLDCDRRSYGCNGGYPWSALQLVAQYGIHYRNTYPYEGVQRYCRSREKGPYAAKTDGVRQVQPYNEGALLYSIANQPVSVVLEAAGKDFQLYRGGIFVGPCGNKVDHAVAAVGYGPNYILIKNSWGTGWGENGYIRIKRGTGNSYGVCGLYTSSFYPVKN
# Chain of Catechol O-methyltransferase (Homo sapiens) (P21964 whole entry, looked up): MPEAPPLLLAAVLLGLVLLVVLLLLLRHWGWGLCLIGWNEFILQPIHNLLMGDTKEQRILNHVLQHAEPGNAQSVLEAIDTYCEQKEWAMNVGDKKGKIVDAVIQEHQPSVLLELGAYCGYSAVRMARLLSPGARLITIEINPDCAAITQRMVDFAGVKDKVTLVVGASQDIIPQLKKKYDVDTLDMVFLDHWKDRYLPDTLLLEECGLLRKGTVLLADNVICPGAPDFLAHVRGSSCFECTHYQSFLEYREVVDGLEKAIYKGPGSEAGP
# Chain of Nicotinamide N-methyltransferase (Homo sapiens) (P40261 whole entry, looked up): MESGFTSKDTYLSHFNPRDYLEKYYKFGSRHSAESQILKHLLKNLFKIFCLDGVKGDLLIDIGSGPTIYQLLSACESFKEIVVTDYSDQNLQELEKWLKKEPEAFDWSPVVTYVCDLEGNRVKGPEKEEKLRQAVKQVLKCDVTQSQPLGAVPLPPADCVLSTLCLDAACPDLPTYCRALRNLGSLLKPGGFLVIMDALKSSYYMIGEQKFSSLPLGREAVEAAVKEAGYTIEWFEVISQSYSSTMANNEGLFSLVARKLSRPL
# Chain of Phenylethanolamine N-methyltransferase (Homo sapiens) (P11086 whole entry, looked up): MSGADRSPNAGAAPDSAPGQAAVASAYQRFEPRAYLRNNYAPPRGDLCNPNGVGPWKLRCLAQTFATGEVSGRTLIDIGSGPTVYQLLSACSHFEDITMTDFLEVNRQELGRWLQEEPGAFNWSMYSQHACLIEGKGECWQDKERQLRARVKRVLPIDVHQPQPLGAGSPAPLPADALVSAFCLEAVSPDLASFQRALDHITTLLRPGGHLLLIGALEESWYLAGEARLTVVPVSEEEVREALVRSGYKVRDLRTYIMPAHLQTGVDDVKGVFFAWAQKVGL
# Chain of Nuclear receptor subfamily 1 group I member 3 (Homo sapiens) (Q14994 whole entry, looked up): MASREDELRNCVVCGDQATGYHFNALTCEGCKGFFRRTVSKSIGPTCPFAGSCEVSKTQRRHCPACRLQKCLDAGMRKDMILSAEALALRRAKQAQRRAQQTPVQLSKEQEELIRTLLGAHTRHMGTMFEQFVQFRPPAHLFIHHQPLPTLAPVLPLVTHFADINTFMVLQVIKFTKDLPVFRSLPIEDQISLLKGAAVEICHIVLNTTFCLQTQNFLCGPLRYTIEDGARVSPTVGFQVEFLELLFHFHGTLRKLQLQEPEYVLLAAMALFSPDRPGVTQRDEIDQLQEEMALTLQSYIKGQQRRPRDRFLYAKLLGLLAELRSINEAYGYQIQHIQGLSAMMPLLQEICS
# Chain of Rap guanine nucleotide exchange factor 3 (Homo sapiens) (O95398 whole entry, looked up): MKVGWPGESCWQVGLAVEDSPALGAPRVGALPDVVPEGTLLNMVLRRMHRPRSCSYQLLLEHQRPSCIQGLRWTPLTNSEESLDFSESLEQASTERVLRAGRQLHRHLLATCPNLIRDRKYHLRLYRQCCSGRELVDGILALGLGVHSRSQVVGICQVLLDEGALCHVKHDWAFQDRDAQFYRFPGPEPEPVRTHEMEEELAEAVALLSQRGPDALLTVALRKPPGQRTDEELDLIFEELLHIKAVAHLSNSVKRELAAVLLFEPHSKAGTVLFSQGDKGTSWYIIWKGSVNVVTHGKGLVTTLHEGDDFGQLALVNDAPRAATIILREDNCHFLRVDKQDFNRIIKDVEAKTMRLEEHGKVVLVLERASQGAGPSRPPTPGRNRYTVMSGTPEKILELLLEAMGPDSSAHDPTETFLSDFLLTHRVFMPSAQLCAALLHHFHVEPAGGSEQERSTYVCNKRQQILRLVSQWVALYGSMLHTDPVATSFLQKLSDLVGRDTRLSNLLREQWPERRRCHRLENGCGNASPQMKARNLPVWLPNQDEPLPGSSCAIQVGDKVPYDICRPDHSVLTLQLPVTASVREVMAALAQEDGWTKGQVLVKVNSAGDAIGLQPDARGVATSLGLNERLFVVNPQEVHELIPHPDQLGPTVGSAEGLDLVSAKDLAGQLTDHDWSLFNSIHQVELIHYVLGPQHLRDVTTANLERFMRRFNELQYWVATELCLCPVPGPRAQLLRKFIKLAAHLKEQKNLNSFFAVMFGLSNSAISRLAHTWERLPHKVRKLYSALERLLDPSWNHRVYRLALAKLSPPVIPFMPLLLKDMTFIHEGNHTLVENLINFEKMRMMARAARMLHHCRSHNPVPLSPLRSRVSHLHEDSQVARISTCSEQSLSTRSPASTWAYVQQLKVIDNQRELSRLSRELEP
smiles,measurement,setting,value
CC(O)(CS(=O)(=O)c1ccc(F)cc1)C(=O)Nc1ccc(C#N)c(C(F)(F)F)c1 (stereo not given),Potency,[1],inactive
CC(C)=CCOc1c2occc2cc2ccc(=O)oc12,Potency,[1],inactive
same,activity,[2],-8.52%
same,"activity change, negative = inhibition",[3],-1.68%
same,activity,[4],-26.3%
same,activity,[5],-3.85%
same,outcome,[6],inactive
same,outcome,[7],inactive
same,outcome,[8],inactive
same,Potency,[9],14.1 µM (active)
same,outcome,[10],inactive
same,outcome,[11],inactive
NCC(CC(=O)O)c1ccc(Cl)cc1 (stereo not given),Potency,[1],inactive
same,"activity change, negative = viability loss",[12],3.1% [at 0.588 µM] (inactive)
same,"activity change, negative = cell killing",[13],-19.2% [at 0.588 µM] (inactive)
same,outcome,[14],inactive
CNCC(O)c1ccc(O)cc1 (stereo not given),Potency,[1],inactive
same,Potency,[12],inactive
same,Potency,[13],inactive
Nc1ccncc1,Potency,[1],inactive
same,Potency,[12],inactive
same,Potency,[13],inactive
same,activity,[2],0%
same,Potency,[3],30.6 µM (active)
same,activity,[4],-30.8%
same,activity,[5],-0.809%
c1ccc2c(c1)OCC(C1=NCCN1)O2 (stereo not given),Potency,[1],inactive
same,Potency,[12],9.44 µM (active)
same,Potency,[13],7.5 µM (active)
CC(C)CC(N(C)C)C1(c2ccc(Cl)cc2)CCC1 (stereo not given),Potency,[12],inactive
N#CC(C#N)=Cc1ccc(O)c(O)c1,Potency,[1],inactive
same,Potency,[12],9.44 µM (active)
same,Potency,[13],10.6 µM (active)
same,activity,[2],34.9%
same,"activity change, negative = inhibition",[3],1.06%
same,activity,[4],-6.68%
same,activity,[5],-1.74%
COC[C@H]1OC(=O)c2coc3c2[C@@]1(C)C1=C(C3=O)C2CCC(=O)[C@@]2(C)C[C@H]1OC(C)=O (stereo not given in full),Potency,[1],inactive
same,Potency,[12],1.84 µM (active) and 7.42 µM (active)
same,Potency,[13],2.59 µM (active) and 18.3 µM (active) and 7.42 µM (active)
CCC1(C2=NCCN2)Cc2ccccc2O1 (stereo not given),Potency,[1],inactive
NN=C(N)N,Potency,[1],inactive
same,Potency,[12],inactive
same,Potency,[13],inactive
C=CCN1CC[C@]23c4c5ccc(O)c4O[C@H]2C(=O)CC[C@@]3(O)[C@H]1C5,Potency,[12],inactive
CCCN1CCC[C@@H]2Cc3[nH]ncc3C[C@H]21,Potency,[1],inactive
same,Potency,[12],inactive
same,Potency,[13],inactive
CCCN1CCC[C@@H]2Cc3nc(N)ncc3C[C@H]21,Potency,[1],inactive
same,Potency,[12],inactive
same,Potency,[13],inactive
Cc1cccc(C)c1NC1=NCCCS1,Potency,[1],inactive
same,Potency,[12],inactive
same,Potency,[13],inactive
COc1ccc(C(CN(C)C)C2(O)CCCCC2)cc1 (stereo not given),Potency,[1],inactive
same,Potency,[12],inactive
same,Potency,[13],inactive
O=C1NCN(c2ccccc2)C12CCN(CC1COc3ccccc3O1)CC2 (stereo not given),Potency,[1],inactive
same,Potency,[12],inactive
same,Potency,[13],inactive
Cn1c(CCCC(=O)O)nc2cc(N(CCCl)CCCl)ccc21,Potency,[1],25.1 µM (active)
C[C@@H]1O[C@@H](O[C@H]2C[C@@H](O)[C@]3(CO)[C@H]4[C@H](O)C[C@]5(C)[C@@H](C6=CC(=O)OC6)CC[C@]5(O)[C@@H]4CC[C@]3(O)C2)[C@H](O)[C@H](O)[C@H]1O,Potency,[1],inactive
same,Potency,[12],29.9 nM (active) and 50.2 nM (active) and 41.7 nM (active)
same,Potency,[13],37.6 nM (active) and 100 nM (active) and 66.1 nM (active)
CC(CCc1ccccc1)NC(C)C(O)c1ccc(O)cc1 (stereo not given),Potency,[1],inactive
same,Potency,[12],inactive
same,Potency,[13],inactive
c1ccc(C2CC2)c(OCC2=NCCN2)c1,Potency,[1],inactive
same,Potency,[13],inactive
Fc1ccc(C(OCCN2CCN(CCCc3ccccc3)CC2)c2ccc(F)cc2)cc1,Potency,[1],inactive
same,Potency,[12],6.68 µM (active) and 11.8 µM (active)
same,Potency,[13],5.96 µM (active) and 9.34 µM (active)
C=C(C)[C@H]1Cc2c(ccc3c2O[C@@H]2COc4cc(OC)c(OC)cc4[C@@H]2C3=O)O1,Potency,[1],inactive
same,Potency,[12],0.188 µM (active)
same,Potency,[13],0.15 µM (active)
Cc1cccc(C)c1NC(=O)CN1CCCC1=O,Potency,[1],inactive
same,Potency,[12],inactive
same,Potency,[13],inactive
COc1ccccc1N1CCNCC1,Potency,[1],inactive
CC[C@@H](CO)NC(=O)[C@@H]1C=C2c3cccc4c3c(cn4C)C[C@H]2N(C)C1,Potency,[1],inactive
same,activity,[2],1.79%
same,"activity change, negative = inhibition",[3],-1.19%
same,activity,[4],-2.9%
same,activity,[5],-4.59%
NCC(O)c1ccc(O)cc1 (stereo not given),Potency,[1],inactive
CC(=O)[C@H]1CC[C@H]2[C@@H]3CC[C@H]4C[C@](C)(O)CC[C@]4(C)[C@H]3CC[C@]12C,Potency,[1],inactive
same,Potency,[12],inactive
same,Potency,[13],inactive
N[C@@H]1C[C@H]1c1ccccc1,Potency,[12],inactive
O=c1[nH]c2ccccc2n1C1CCN(CCCC(c2ccc(F)cc2)c2ccc(F)cc2)CC1,Potency,[1],inactive
same,Potency,[12],23.7 µM (active) and 5.78 µM (active)
same,Potency,[13],16.8 µM (active) and 5.78 µM (active)
same,Potency,[15],inactive
same,outcome,[16],inactive
same,outcome,[17],inactive
